# ALOX12 inh: blocks human arachidonate 12S-lipoxygenase; AID 1671190; purified 12hLO, xylenol orange hydroperoxide absorbance; 1.1% of 580,000 active; Potency, µM (highest dose often 108 µM), for the others: top-dose activity change, negative = inhibition, hits mostly inhibitors; note: potency is the fitted concentration of half-maximal effect; % is set by controls: 0 for no effect and ±100 for the full control effect
# Target sequence (P18054 whole entry, looked up): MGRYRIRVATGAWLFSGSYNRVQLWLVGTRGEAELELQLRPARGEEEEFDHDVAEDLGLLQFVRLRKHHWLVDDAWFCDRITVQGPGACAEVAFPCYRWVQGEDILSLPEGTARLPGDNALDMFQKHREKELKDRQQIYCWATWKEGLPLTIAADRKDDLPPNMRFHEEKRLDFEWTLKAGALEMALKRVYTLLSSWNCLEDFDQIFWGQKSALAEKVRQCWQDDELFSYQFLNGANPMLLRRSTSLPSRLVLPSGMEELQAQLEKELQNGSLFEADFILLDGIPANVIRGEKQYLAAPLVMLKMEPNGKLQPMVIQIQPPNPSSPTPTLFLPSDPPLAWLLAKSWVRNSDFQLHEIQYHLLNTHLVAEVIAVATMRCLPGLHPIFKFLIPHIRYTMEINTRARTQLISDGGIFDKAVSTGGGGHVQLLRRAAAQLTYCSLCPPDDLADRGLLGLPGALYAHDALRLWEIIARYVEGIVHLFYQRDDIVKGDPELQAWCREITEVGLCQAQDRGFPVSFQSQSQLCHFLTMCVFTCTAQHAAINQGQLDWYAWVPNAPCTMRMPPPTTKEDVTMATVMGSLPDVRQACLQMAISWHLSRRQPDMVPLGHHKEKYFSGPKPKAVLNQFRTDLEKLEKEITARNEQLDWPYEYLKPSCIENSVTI
#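 Purified human 12hLO at 150 nM in 25 mM Hepes, 0.01% Triton X-100, pH 7.0, preincubated 15 min at room temperature with compound. Reaction started with 40 uM arachidonic acid, 30 min at room temperature. Hydroperoxide measured by Fe-xylenol orange, 573/405 nm absorbance ratio.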
# a7 integrin act: integrin-mediated muscular dystrophy alleviation activation. alpha7betagal myoblasts, beta-gal FDG fluorescence, 48 h. Potency, µM (highest dose often 38.3 µM), without a hit: at the top dose activation, actives largely listed as activators. 0.064% of 350,000 active. AID 624291;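 note: potency is the fitted concentration of half-maximal effect; 100% = response of the positive control SU9516; nearly all actives have a fitted effect of over 60% in size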
#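 alpha7betagal+/- myoblasts (passage 13, 250/well) treated 48 h at 37C with compounds at 1:260 dilution of DMSO stock. Lysed, then beta-galactosidase activity read as FDG fluorescence (ex 480/em 540) after 30 min, with pre-read for autofluorescence.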
# Nrf2 activator: activators of Nrf2 (ARE) signaling; AREc32 ARE-luciferase reporter (MCF7-derived line), luminescence, 24 h; 0.31% of 410,000 active; Potency, µM (series often up to 46.1 µM), for inactives: at the highest dose activation, most hits filed as activators; note: potency is the fitted concentration of half-maximal effect; % of control where 0% means no effect; nearly all actives have a fitted effect of over 65% in size
#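 Each well held 1000 AREc32 cells, which were incubated with compound for 24 hr at 37 deg C after overnight attachment, and ARE reporter activity was quantified by firefly luciferase luminescence.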
# IL-2 act: activates IL-2 in a cell-based reporter assay. IL-2 activation reporter assay, cell-based qHTS; stimulated with anti-CD3/CD4/CD28 beads; in transgenic mouse T cells. activation, % (series mostly up to about 46 µM). 0.065% of 360,000 active. AID 652025; in the data active = activation above about 50%; inconclusive = mostly about 30% to 49%; note: 0% is about no effect
#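 Readout is EGFP and DsRed signal by fluorescent plate cytometry after 18 h at 37 degrees C. Transgenic mouse T cells (750/well) received compound for 60 min before bead stimulation (anti-CD3, anti-CD4, anti-CD28); memory T cells served as non-tolerant control.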
# uPA surface inh: cell surface uPA generation inhibition; cell surface uPA generation assay, qHTS; Potency, µM (top dose mostly 38.3 µM), inactives show at the highest dose activity change, negative = inhibition, hits mostly inhibitors; 0.31% of 330,000 active; active = well fitted inhibition curve with a large enough effect; inconclusive = small, poorly fitted or top-dose-only effect; inactive = no such curve, though single readings can be large or run the other way; tested in mouse RAW 264.7 cells; note: potency is the fitted concentration of half-maximal effect; % is set by controls: 0 for no effect and ±100 for the full control effect; nearly all actives have a fitted effect of over 55% in size
# Numbers without * were called inactive; ? = inconclusive; . = no result given; ! = a repeat was not active; [ ] = remark or other dose. Only some compounds are listed: those with a hit (about 1.5% of all), similar ones and a draw of the others. Unless noted, calls come from the whole dose curve; as a rule, active = well fitted curve in the direction sought with a large enough effect; inconclusive = small, poorly fitted or top-dose-only effect, or another doubt; inactive = no such curve, though single readings can be large; an effect the other way counts as inactive or inconclusive.
SMILES,ALOX12 inh,a7 integrin act,Nrf2 activator,IL-2 act,uPA surface inh
O=C1CCC2(CCN(c3ncc(F)cn3)CC2)CN1CC1CCCO1 (configuration not stated),-11%,.,.,.,.
O=C(Nc1nnc(-c2ccco2)s1)C1CC1,-30%,?,11µM*,-1,2%
Cc1ccc2c(=O)cc(C(=O)Nc3nc4ccc(F)cc4s3)oc2c1C,-83%,.,.,.,.
CCCC(NC(=O)Cn1c(=O)c2c(ncn2C)n(C)c1=O)c1ccccc1 (configuration not stated),-29%,.,.,.,.
Cc1nc2cc(NC(=O)c3cc(Cl)ccc3Cl)ccc2o1,-30%,.,.,.,.
CC(=O)NNC(=S)Nc1ccc(Br)cc1Cl,10%,.,.,.,.
Cc1c(=O)n(OCc2ccccc2)c2ccccc2[n+]1[O-],0%,?,?,3,3%
c1ccc2nc(-c3nnc4sc(-c5ccncc5)nn34)ccc2c1,28%,.,.,.,.
CNC(=O)c1cc(SC)ccc1C,-22%,.,.,.,.
CN(C)CCCn1c(=O)c2[nH]cnc2n(C)c1=O,4%,.,.,.,.
CC(C)C(=O)Nc1ccc(NC(=O)c2cccs2)cn1,45µM*,16%,1%,-1,-2%
CC(=O)N1c2ccc(Cl)cc2C2OCCC2C1c1ccco1 (configuration not stated),80%,-3%,-1%,2,0%
O=c1[nH]c(O)c(/C=C2\C=Nc3ccccc32)[nH]1,?,-18%,4µM*,-3,?
O=C1NCc2ccccc2CC12CCN(Cc1ccc(Cl)cc1)C2 (configuration not stated),22µM*,.,.,.,.
CCOC(=O)c1sc(N2C(=O)C(O)=C(C(=O)c3ccco3)C2c2ccc(C)o2)nc1C (configuration not stated),?,-28%,1%,1,-1%
Cc1ccc(S(=O)(=O)N2CCN(Cc3cc(=O)oc4cc(O)c(Cl)cc34)CC2)cc1,45µM*,.,.,.,.
O=C(Nc1cc2nn(-c3ccccc3)nc2cc1Cl)c1ccco1,0%,17%,1µM*,1,1%
CN(C)c1ncccc1CNC(=O)COc1ccccc1Cl,-12%,.,.,.,.
Cc1ccc(S(C)(=O)=O)cc1NCc1ccc(F)cc1Br,-29%,.,.,.,.
O=C(O)CC(C(=O)O)N1C(=O)/C(=C/C=C/c2ccco2)SC1=S (configuration not stated),?,-27%,0%,1,0%
CC1(C)COC(/C=C/c2cccc([N+](=O)[O-])c2)=N1,?,-66%,13µM*,-1,-18%
c1ccc(-c2cc3n(c2)CCc2ccccc2-3)cc1,6.3µM*!,-44%,9%,-1,-1%
CNC(=O)C1(N2CCC[C@H]2C(=O)N2CC[C@@H](O)C2)CCCCC1,10%[176 µM],.,.,.,.
Cc1ccc(Cn2cccc(NS(C)(=O)=O)c2=O)cc1,7.1µM*,7%,0%,1,-1%
CC(=O)N1CCN(C(=O)c2cc(-c3ccco3)nc3ccccc23)CC1,-101%,.,.,.,.
SMILES,ALOX12 inh,a7 integrin act,Nrf2 activator,IL-2 act,uPA surface inh
COc1cccc(-c2n[nH]c(=O)c3c2C(c2cccc(F)c2)n2nnnc2N3)c1 (configuration not stated),-40%,.,.,.,.
COc1ccccc1N1CCN(C(=O)c2cc3cc(F)ccc3[nH]2)CC1,0%,?,6%,0,0%
COc1ccc(C(NC(=O)/C=C/c2ccco2)c2ccc(OC)cc2)cc1,45µM*,-6%,8%,-3,-22%
O=C(O)Cn1nc(COc2ccc(F)cc2)nc1CN1CCCCCC1=O,40%,.,.,.,.
Cc1cccc(C(=O)NC(=S)NNC(=O)c2ccccc2Cl)c1,40µM*,-6%,0%,4,0%
O=C(NCCN1CCC(n2c(=O)[nH]c3cc(Cl)ccc32)CC1)c1ccc(F)cc1,40µM*,.,.,.,.
CC(C)c1cccc(NC(=O)c2ccc3c(c2)N(C)C2CCCCN2C3=O)c1 (configuration not stated),11%,.,.,.,.
CCOC(=O)N1CCN(CC(=O)Nc2nc3ccc(OC)cc3s2)CC1,45µM*,-2%,2%,1,0%
CC1=CC(=O)C(Sc2ccc(C)cc2)=CC1=O,1.1µM*,-62%,13µM*,-4,.
O=C1OC(c2ccccc2)(c2cc(Br)ccc2O)c2ccccc21 (configuration not stated),45µM*,-38%,-3%,-1,-1%
CCOC(=O)NNC(=S)NCC1CCCO1 (configuration not stated),6.3µM*,.,.,.,.
O=C(Nc1cccnc1)c1ccc([N+](=O)[O-])s1,35%,-46%,?,0,4.5µM*
Cc1cccc(N2CCN(c3ccc4cc(S(=O)(=O)N5CCC(C)CC5)ccc4n3)CC2)c1C,50µM*,.,0%,.,.
Cc1cc(C(=O)N2CC[C@](O)(c3ccccc3)[C@H](N(C)C)C2)n[nH]1,1%,.,.,.,.
CC1CCN(S(=O)(=O)c2ccc(NC(=S)NC(=O)c3ccc(Cl)cc3)cc2)CC1,14µM*,6%,0%,-3,2%
O=C(Nc1ccccc1C(=O)NCCc1ccccc1)c1ccco1,177%,-7%,2.8µM*,0,1%
Cc1ccc(O)c(NC(=O)c2noc3c2CCCCC3)c1,3%,14%,?,2,-1%
CCOc1ccc(CNCCCSc2ncccn2)cc1,2%,-42%,-1%[9.22 µM],-2,-4%
COc1cc(/C=N/Nc2ccccc2[N+](=O)[O-])cc(OC)c1O,-22%,19%,10µM*,0,2%
CC(=NNc1ccccc1)C(C)=NNc1ccccc1,40µM*,0%,2%,-1,5%
COC(=O)C(=O)C/C(=N/Nc1ncnc2ccccc12)c1ccc(Cl)cc1,13%,10µM*,7%,-5,.
Cc1cc(OC(=O)c2ccc(Cl)cc2Cl)c([N+](=O)[O-])c(=O)[nH]1,?,7%,-1%,0,1%
CN/N=C/c1ccc(C#N)cc1,3%,55%,0%,1,-11%
c1ccc(N2CCOCCOCCOCCOCC2)cc1,0%,-10%,0%,-2,-1%
CCCC[N+](CCCC)(CCCC)CCCC,11µM*,.,.,.,.
Cc1cc2cc(NS(=O)(=O)c3ccc(C)c(C)c3)ccc2[nH]1,35µM*,.,.,.,.
N#Cc1c(O)c2c(-c3ccc(-c4ccccc4O)cc3)csc2[nH]c1=O,24µM*,.,.,.,.
O=C(CCCCCCCC(=O)NCCCN1CCOCC1)NCCCN1CCOCC1,25%,.,.,.,.
C(=N\Nc1ccc2nncn2n1)/c1ccco1,0%,35%,10µM*,2,-1%
Cc1nc2ccccn2c1-c1csc(NCc2ccco2)n1,-2%,-48%,5%,0,-6%

# High-throughput results from PubChem BioAssay.
